This note sets out measurements from PubChem BioAssay (NCI).

What all share (test): NCI-60 one-dose screen, 48 h (100 = growth as untreated, 0 = no growth, -100 = all killed)
What all share (details): 10 µM unless noted

For test [1], the system named is NCI-H23 lung.
For test [2], the system named is NCI-H226 lung.
In test [3] the test system is NCI-H322M lung.
For test [4], the system named is HOP-62 NSCLC.
The subject of test [5] is NCI-H460 lung.
Test [6] relates to HOP-92 NSCLC.
The test system of test [7] is NCI-H522 lung.
In test [8] the test system is A549/ATCC NSCLC.
The subject of test [9] is 786-0 renal.
In test [10] the test system is COLO 205 colon.
Test [11] deals with DU-145 prostate.
The subject of test [12] is K-562 leukemia.
Test [13] relates to MALME-3M melanoma.
Test [14] has as its system MDA-MB-231 breast.
In test [15] the test system is RXF 393 renal.
Test [16] has as its system SF-268 CNS.
In test [17] the test system is SF-295 CNS.
Test [18] relates to SF-539 CNS.
The test system of test [19] is UACC-257 melanoma.
In test [20] the test system is M14 melanoma.

Compounds without any hit were thinned out: in the full panel of roughly 83,000, 20% have a hit.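 Assay: single dose, 48 h. Readout: percent growth (0 = no net growth; negative = cell death). Active: <10.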 A number with no mark means an inactive call. The source made the active and inactive calls.

`CCOP(=O)(Cc1ccc(C#N)cc1)OCC`: the growth was 99.9% in test [1]; 108% in [2]; 104% in [3]; 98.5% in test [4]; 108% in test [5]; 76.9% in test [6]. The growth in test [7] is 75%; in test [8] it was 91.2%; in [9], 101%; in test [10] it was 108%; in [11] it was 116%; in test [12] it was 100%. Also, the growth in [13] was 108%; in test [14] it was 100%; in test [15] it was 115%; in test [16], 112%; in test [17], 108%; in test [18] it was 109%. The growth in test [19] was 88.8%; in test [20], 101%.
Regarding `O=C1C2CC=CCC2C(=O)N1SC(Cl)(Cl)Cl` (stereo not given), the growth in [1] was 96.7%; in test [2] it was 106%; in [3], 125%; in [4], 95.9%; in [5], 103%; in test [6] it was 64.7%. Besides, the growth is -57.1% (active) in test [7]; 108% in test [8]; 97.7% in [9]; 87.5% in test [10]; 109% in test [11]; 45.1% in test [12]. Besides, the growth in test [13] is 81.8%; in test [14] it was 103%; in test [15] it was 63.6%; in test [16], 104%; in test [17], 134%; in test [18], 91.3%. The figures for the growth in [19] and in test [20] were 105% and 92.1%, respectively.
On to `COc1cc(C=Nc2cccc(Br)c2)ccc1N(CCCl)CCCl`, for which the growth in test [1] was 72.7%; in [2], 75.2%; in test [3], 132%; in test [4], 89%; in test [5] it was 21.9%; in test [6] it was 74.8%. The growth is -81.5% (active) in test [7]; 64.9% in test [8]; 94.4% in [9]; 78.5% in test [10]; 87.6% in test [11]; 88.4% in [12]. The growth in [13] is 128%; in test [14], 91.2%; in test [15], 2.86% (active); in [16], 80.3%; in test [17] it was 44.4%; in test [18] it was 67.9%. Moreover, the growth in [19] was 96.6%; in test [20], 94%.
With `CC(=O)OCc1cc[c]([Hg][Cl])o1`, the growth in test [1] is 58.8%; in [2] it was 81.5%; in test [3], 98.7%; in test [4], 91.4%; in test [5] it was 84.9%; in [6], 53.8%. Besides, the growth in [7] was -53.6% (active); in test [8], 73.9%; in [9], 24.5%; in test [10] it was -1.94% (active); in test [11] it was 84.2%; in test [12], 7.96% (active). The growth is -39.7% (active) in test [13]; 26% in [14]; -38.7% (active) in test [15]; 22.5% in test [16]; 78.1% in [17]; 44.2% in test [18]. The values for the growth in [19] and in test [20] were 53.5% and 13%, respectively.
Turning to `O=C(c1cccc(O)c1O)c1cn(Cc2ccc(F)cc2)c2cccc(O)c12`, the growth is 47.8% in [1]; 61.5% in [2]; 37.9% in [3]; 31% in test [4]; 11.4% in test [5]; -9.9% (active) in test [6]. In addition, the growth in test [7] was -36.5% (active); in [8], 30.5%; in test [9], 31.2%; in test [10] it was 50.3%; in test [11] it was 36.2%; in test [12], 22.1%. Moreover, the growth in [13] is 58.9%; in test [14] it was 39.1%; in test [15] it was 70%; in test [16], 26.3%; in test [17], 41.9%; in [18], 13.8%. Besides, the values for the growth in test [19] and in test [20] were 34.4% and -64.3% (active), respectively.
As to `CC(C)OC(=O)[C@H](C)NP(=O)(Oc1ccccc1)C1CCCN(O)C1=O` (stereo not given in full), the growth in test [1] was 89.6%; in [2], 70.9%; in test [3], 84.6%; in test [4], 111%; in test [5] it was 105%; in [6], 104%. Also, the growth was 97.6% in [7]; 105% in [8]; 94.3% in test [9]; 93.1% in test [10]; 98.1% in test [11]; 94.2% in test [12]. Besides, the growth in [13] is 43.6%; in [14], 92.3%; in test [15], 57.2%; in [16] it was 93.9%; in [17], 95.6%; in test [18], 87.7%. In addition, the growth in [19] is 93.8%; in [20], 66.5%.
With `[Cl][Hg][n]1c(-c2ccco2)nc2ccccc21`, the growth in test [1] was 99%; in test [2], 97.5%; in [3], 98.8%; in [4] it was 115%; in test [5] it was 96.4%; in [6], 116%. Further, the growth in test [7] was 85.7%; in test [8] it was 100%; in test [9], 107%; in test [10], 121%; in test [11], 97.3%; in test [12], 78.8%. Besides, the growth in test [13] was 119%; in test [14] it was 100%; in test [15] it was 104%; in test [16] it was 105%; in test [17], 106%; in test [18], 99.3%. For the same molecule, the figures for the growth in [19] and in test [20] were 103% and 86.1%, respectively.
Consider `COC(=O)[C@@H](C)C[C@H](Cc1ccccc1)NC(=O)c1csc([C@@H](C[C@H](C(C)C)N(C)C(=O)[C@H](C)NC(=O)[C@H]2CCCN2C)OC(C)=O)n1`, for which the growth in [1] is 60.8%; in [2] it was 68.2%; in [3], 63.7%; in test [4], 63.6%; in test [5], 30.9%; in [6], 37.6%. The growth was -10.7% (active) in [7]; 83% in test [8]; 45% in [9]; 22.8% in test [10]; 51.6% in test [11]; 11.5% in test [12]. The growth is 56.2% in test [13]; 63.6% in [14]; 21.8% in test [15]; 53.9% in test [16]; 31.1% in [17]; 39.9% in [18]. In addition, the growth in test [19] is 36.4%; in test [20], 37.5%.
